In PubChem BioAssay (EPA / NIEHS) one finds outcome and AC50 data, which are given here for 27 compounds.

“And” between values parts separate entries of the source, which are not always exact repeats. Equal entries are not always repeated. Inconclusive results are not listed. Some structures have more than one record in an assay (separate samples or runs), and their calls can disagree. The source made the active and inactive calls. Rule for the calls: active = hit-call score of the fitted dose curve at least 0.9, where 1 is the maximum; inconclusive = response in the unintended direction; inactive = score below 0.9.

As usually defined, the AC50 is the concentration at which the activity in the assay is half-maximal.

rat Somatostatin Receptor (SST), Sstr1 (gene 25033), sequence (P28646 whole entry, looked up): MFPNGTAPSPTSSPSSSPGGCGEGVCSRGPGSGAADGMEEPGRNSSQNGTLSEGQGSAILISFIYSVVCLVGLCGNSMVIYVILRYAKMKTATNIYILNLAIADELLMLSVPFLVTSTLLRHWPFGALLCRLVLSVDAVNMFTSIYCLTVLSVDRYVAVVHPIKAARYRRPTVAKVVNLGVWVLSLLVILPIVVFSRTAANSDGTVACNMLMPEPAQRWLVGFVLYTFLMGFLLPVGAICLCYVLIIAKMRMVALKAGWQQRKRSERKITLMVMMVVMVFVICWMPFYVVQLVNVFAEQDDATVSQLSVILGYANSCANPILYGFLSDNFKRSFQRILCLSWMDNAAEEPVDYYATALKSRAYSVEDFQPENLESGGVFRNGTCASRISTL
rat Thyrotropin Releasing Hormone Receptor (TRH), Trhr (gene 25570), sequence (Q01717 whole entry, looked up): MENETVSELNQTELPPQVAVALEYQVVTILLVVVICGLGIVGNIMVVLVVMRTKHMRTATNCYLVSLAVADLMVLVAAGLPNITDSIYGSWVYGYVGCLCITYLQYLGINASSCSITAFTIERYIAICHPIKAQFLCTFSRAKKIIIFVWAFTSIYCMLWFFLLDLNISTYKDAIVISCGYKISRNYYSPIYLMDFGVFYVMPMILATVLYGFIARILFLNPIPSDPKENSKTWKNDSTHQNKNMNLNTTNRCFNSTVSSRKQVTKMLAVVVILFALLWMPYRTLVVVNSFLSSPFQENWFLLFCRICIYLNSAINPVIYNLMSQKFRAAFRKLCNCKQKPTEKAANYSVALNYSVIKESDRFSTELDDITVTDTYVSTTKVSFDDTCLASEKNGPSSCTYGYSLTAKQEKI
Adra2b (gene 24174), sequence (P19328 whole entry, looked up): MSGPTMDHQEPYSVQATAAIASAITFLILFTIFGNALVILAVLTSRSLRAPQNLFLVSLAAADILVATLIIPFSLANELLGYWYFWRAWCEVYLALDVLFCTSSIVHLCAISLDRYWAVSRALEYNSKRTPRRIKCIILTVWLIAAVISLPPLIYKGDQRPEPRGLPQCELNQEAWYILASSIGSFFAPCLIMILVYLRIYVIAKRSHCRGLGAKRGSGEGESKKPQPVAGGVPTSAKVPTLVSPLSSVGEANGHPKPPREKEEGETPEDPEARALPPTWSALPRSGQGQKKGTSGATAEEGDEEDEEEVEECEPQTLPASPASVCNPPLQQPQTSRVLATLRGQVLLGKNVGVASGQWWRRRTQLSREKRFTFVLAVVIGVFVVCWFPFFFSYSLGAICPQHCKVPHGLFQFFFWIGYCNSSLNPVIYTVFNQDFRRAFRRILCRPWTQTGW
rat Opioid Receptor, Non-selective Sodium (Na+) Binding, Oprm1 (gene 25601), sequence (P33535 whole entry, looked up): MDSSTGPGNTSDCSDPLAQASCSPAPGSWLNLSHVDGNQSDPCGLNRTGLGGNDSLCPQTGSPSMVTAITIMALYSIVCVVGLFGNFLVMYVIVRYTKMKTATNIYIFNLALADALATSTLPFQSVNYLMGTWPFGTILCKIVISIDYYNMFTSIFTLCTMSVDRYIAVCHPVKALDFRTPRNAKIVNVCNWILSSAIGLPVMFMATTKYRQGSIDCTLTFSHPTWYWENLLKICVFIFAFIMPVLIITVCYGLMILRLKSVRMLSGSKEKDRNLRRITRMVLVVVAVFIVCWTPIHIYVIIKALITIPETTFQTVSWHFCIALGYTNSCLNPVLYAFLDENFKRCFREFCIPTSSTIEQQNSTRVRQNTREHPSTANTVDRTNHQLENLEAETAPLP
rat Neurokinin-1 Receptor (NK1), Tacr1 (gene 24807), sequence (P14600 whole entry, looked up): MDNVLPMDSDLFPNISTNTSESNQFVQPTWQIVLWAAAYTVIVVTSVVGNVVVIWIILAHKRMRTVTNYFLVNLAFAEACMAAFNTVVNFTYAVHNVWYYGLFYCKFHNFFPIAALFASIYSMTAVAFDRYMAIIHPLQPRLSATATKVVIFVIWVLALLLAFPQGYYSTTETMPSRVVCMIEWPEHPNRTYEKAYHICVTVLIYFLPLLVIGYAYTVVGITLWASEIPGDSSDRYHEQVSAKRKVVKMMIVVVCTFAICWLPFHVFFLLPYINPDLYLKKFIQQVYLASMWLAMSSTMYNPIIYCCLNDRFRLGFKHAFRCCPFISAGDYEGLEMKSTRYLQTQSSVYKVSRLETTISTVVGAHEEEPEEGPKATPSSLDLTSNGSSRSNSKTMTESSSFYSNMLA

For one experiment, the target named is Adra2b (gene 24174) (UniProt P19328). In words: NVS_GPCR_rmAdra2B: NovaScreen (NVS) G Protein-Coupled Receptor Assay for hybird cells Adrenergic, Alpha 2B Receptor (Adra2B) (AID 2283306). The gist of the method:
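Compounds screened first at 25 uM in duplicate, with actives followed up in concentration-response; specific radioligand displacement from hybrid neuroglioma/blastoma cell membrane preparations measured by filter scintillation counting after 1 h, normalized to DMSO.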
Take `C[C@]12C[C@H](O)[C@H]3[C@@H](CCC4=CC(=O)CC[C@@]43C)[C@@H]1CC[C@@H]2C(=O)CO`: the outcome was inactive.

For `C=CCOC(Cn1ccnc1)c1ccc(Cl)cc1Cl` (stereo unspecified), the AC50 is 6.96 µM (active).

Regarding `CC(C)(c1ccc(O)cc1)c1ccc(O)cc1`, the call was inactive.

A further experiment deals with rat Neurokinin-1 Receptor (NK1), Tacr1 (gene 24807) (UniProt P14600). In words: NVS_GPCR_rNK1: NovaScreen (NVS) G Protein-Coupled Receptor Assay for rat Neurokinin-1 Receptor (NK1) (AID 2283309). The method, boiled down:
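Competitive radioligand binding to NK1 in rat submaxillary membranes, 1 h incubation, filtration and scintillation read-out. Compounds first screened at 25 uM in duplicate, then concentration-response for actives; signal loss relative to DMSO.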
Regarding `Oc1ccc(C(c2ccc(O)cc2)C(Cl)(Cl)Cl)cc1`, the AC50 was 39.4 µM (active).

With `C[C@]12CC[C@@H]3c4ccc(O)cc4C[C@@H](CCCCCCCCCS(=O)CCCC(F)(F)C(F)(F)F)[C@H]3[C@@H]1CC[C@@H]2O` (stereo partly specified), the result was inactive.

As to `C=CCOC(Cn1ccnc1)c1ccc(Cl)cc1Cl` (stereo unspecified), the AC50 is 37.8 µM (active).

For the compound `C#C[C@]1(O)CC[C@H]2[C@@H]3CCC4=CC(=O)CC[C@@H]4[C@H]3CC[C@@]21CC`, the call was inactive.

For a further experiment, the target named is rat Opioid Receptor, Non-selective Sodium (Na+) Binding, Oprm1 (gene 25601) (UniProt P33535). Description: NVS_GPCR_rOpiate_NonSelectiveNa: NovaScreen (NVS) G Protein-Coupled Receptor Assay for rat Opioid Receptor, Non-selective Sodium (Na+) Binding (AID 2283311). The gist of the method:
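Filtration radioligand binding on rat forebrain membrane preparations, read 1.5 h after dosing. Single-concentration 25 µM primary screen in duplicate, followed by singleton concentration series to 50 µM max for actives; DMSO baseline.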
With `CSC(=O)c1cccc2nnsc12`, the call was inactive.

As to `CCOC(=O)c1ccc(O)cc1`, the call was inactive.

In the case of `S=C(S)NCCNC(=S)S.[Mn+2].[S-]C([S-])=NCCN=C([S-])[S-].[Zn+2]`, the outcome was inactive.

Consider `CC(=O)S[C@@H]1CC2=CC(=O)CC[C@]2(C)[C@H]2CC[C@@]3(C)[C@@H](CC[C@@]34CCC(=O)O4)[C@H]12`, for which the concentration at half-maximal activity (AC50) is 17.8 µM (active).

As to `C=CCOC(Cn1ccnc1)c1ccc(Cl)cc1Cl` (stereo unspecified), the result was inactive.

As to `CC(C)(c1ccc(O)cc1)c1ccc(O)cc1`, the half-maximal activity concentration (AC50) was 25.4 µM (active) and 17 µM (active) and 20.5 µM (active).

The next experiment addresses rat Somatostatin Receptor (SST), Sstr1 (gene 25033) (UniProt P28646). Description: NVS_GPCR_rSST: NovaScreen (NVS) G Protein-Coupled Receptor Assay for rat Somatostatin Receptor (SST) (AID 2283314). The method, boiled down:
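Single-concentration duplicate screen (25 uM), then concentration-response up to 50 uM for chemicals passing a threshold such as 30% inhibition. Membranes came from rat forebrain. Binding was measured 1 h post-dose by filter radiodetection and scintillation, relative to DMSO.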
For the compound `S=C(S)NCCNC(=S)S.[Mn+2].[S-]C([S-])=NCCN=C([S-])[S-].[Zn+2]`, the AC50 was 1.49 µM (active) and the result was inactive.

`COC(=O)c1ccccc1S(=O)(=O)NC(=O)Nc1nc(OC(F)F)cc(OC(F)F)n1`: the AC50 was 36.3 µM (active).

With `CC(C)(C)[C@@H](O)[C@@H](Cc1ccc(Cl)cc1)n1cncn1`, the result was inactive.

The next experiment deals with rat Neonicotinoid receptor (NNR), Chrna7 (gene 25302) (UniProt Q05941). Description: NVS_LGIC_rNNR_BungSens: NovaScreen (NVS) Ligand-Gated Ion Channel Assay for rat Neonicotinoid receptor (NNR) (AID 2283315). The gist of the method: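 Rat cortical membrane preparation incubated 2.5 h with tritiated or iodinated radioligand and test chemical. Bound radioactivity was filtered and counted by scintillation, and displacement was analysed against DMSO.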
rat Neonicotinoid receptor (NNR), Chrna7 (gene 25302), sequence (Q05941 whole entry, looked up): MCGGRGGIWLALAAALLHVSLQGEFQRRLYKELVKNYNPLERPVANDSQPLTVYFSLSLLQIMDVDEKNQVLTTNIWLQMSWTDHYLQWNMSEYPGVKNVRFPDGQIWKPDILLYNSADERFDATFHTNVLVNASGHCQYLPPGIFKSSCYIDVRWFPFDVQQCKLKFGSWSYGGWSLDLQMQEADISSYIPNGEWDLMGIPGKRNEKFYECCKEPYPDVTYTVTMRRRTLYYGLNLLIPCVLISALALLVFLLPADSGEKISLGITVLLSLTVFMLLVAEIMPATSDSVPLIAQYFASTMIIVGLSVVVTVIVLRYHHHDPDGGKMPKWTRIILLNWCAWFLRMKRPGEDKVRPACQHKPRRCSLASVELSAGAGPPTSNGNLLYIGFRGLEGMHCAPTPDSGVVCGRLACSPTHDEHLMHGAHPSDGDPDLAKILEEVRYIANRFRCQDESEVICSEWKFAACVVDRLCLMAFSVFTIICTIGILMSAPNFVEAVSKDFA
As for `O=C(c1ccc(O)cc1O)c1ccc(O)cc1O`, the compound was called inactive.

Regarding `C[C@]12C[C@H](O)[C@H]3[C@@H](CCC4=CC(=O)CC[C@@]43C)[C@@H]1CC[C@@H]2C(=O)CO`, the compound was classed as inactive.

As to `N[C@@H](Cc1cc(I)c(Oc2ccc(O)c(I)c2)c(I)c1)C(=O)O`, the call was inactive.

Turning to `CC(=O)S[C@@H]1CC2=CC(=O)CC[C@]2(C)[C@H]2CC[C@@]3(C)[C@@H](CC[C@@]34CCC(=O)O4)[C@H]12`, the AC50 was 17.1 µM (active).

As to `CC(C)(c1ccc(O)cc1)c1ccc(O)cc1`, the result was inactive.

The next experiment has as its system NCBI gene 24521. In words: NVS_IC_rKATPCh: NovaScreen (NVS) Ion Channel Assay for rat Potassium Channel, ATP-Sensitive (KATPCh) (AID 2283319). The method, boiled down:
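Primary duplicate screen at 25 uM, then singleton concentration series to 50 uM maximum, in a rat cortex membrane radioligand displacement assay. Binding measured by filtration and scintillation 2 h post-dose; DMSO baseline.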
As to `CN(C)C(=O)Nc1ccc(Cl)c(Cl)c1`, the call was inactive.

With `c1ccc(Nc2ccccc2)cc1`, the compound was called inactive.

For the compound `COC(=O)c1ccccc1C(=O)O`, the AC50 was 25 µM (active).

Test system in a further experiment: not listed separately
Description: NVS_IC_rCaDHPRCh_L: NovaScreen (NVS) Ion Channel Assay for rat Calcium Channel, Type L, Dihydropyridine Site (CaDHPRCh_L) (AID 2283320). The gist of the method:
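Rat cortex membrane preparation; dihydropyridine-site radioligand displacement read 1 h post-dose by filtration and scintillation. Primary single-point screen 25 uM in duplicate, then concentration series to 50 uM maximum; DMSO as negative control.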
For the compound `Oc1ccc(C(c2ccc(O)cc2)C(Cl)(Cl)Cl)cc1`, the AC50 was 6.47 µM (active).

In the case of `O=C(c1ccc(O)cc1O)c1ccc(O)cc1O`, the outcome was inactive.

`CCOC(=O)C(C)Oc1ccc(Oc2nc3ccc(Cl)cc3o2)cc1` (stereo unspecified): the result was inactive.

In the case of `CC(C)(c1ccc(O)cc1)c1ccc(O)cc1`, the result was inactive.

A further experiment addresses Sodium channel protein type 1 subunit alpha (Rattus norvegicus) (UniProt P04774). In words: NVS_IC_rNaCh_site2: NovaScreen (NVS) Ion Channel Assay for rat Sodium Channel, Site 2 (NaCh) (AID 2283322).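 Note: hit means loss of radioligand binding signal relative to DMSO so AC50 marks displacement.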 The gist of the method:
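Initial duplicate single-point testing at 25 uM, followed by concentration-response runs for actives. Binding of radioligand to rat forebrain membranes quantified after 1 h via filter-based radiodetection.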
Turning to `CCOC(=O)NCCOc1ccc(Oc2ccccc2)cc1`, the call was inactive.

For the compound `CC(=O)S[C@@H]1CC2=CC(=O)CC[C@]2(C)[C@H]2CC[C@@]3(C)[C@@H](CC[C@@]34CCC(=O)O4)[C@H]12`, the AC50 was 8.6 µM (active).

For `C=CCOC(Cn1ccnc1)c1ccc(Cl)cc1Cl` (stereo unspecified), the half-maximal activity concentration (AC50) was 4.57 µM (active).

Regarding `CC(C)(c1ccc(O)cc1)c1ccc(O)cc1`, the AC50 was 25.4 µM (active) and the call was inactive.

In the case of `OB(O)O`, the compound was called inactive.

The target of a further experiment is rat Glutamate, AMPA Site (AMPA), Gria1 (gene 50592) (UniProt P19490). In words: NVS_LGIC_rAMPA: NovaScreen (NVS) Ligand-Gated Ion Channel Assay for rat Glutamate, AMPA Site (AMPA) (AID 2283324). The method, boiled down: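 Screening at 25 uM in duplicate preceded concentration series reaching 50 uM for qualifying compounds. Radioligand displacement on rat forebrain membranes, 1 h, filter-based scintillation readout; reduced binding relative to DMSO.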
rat Glutamate, AMPA Site (AMPA), Gria1 (gene 50592), sequence (P19490 whole entry, looked up): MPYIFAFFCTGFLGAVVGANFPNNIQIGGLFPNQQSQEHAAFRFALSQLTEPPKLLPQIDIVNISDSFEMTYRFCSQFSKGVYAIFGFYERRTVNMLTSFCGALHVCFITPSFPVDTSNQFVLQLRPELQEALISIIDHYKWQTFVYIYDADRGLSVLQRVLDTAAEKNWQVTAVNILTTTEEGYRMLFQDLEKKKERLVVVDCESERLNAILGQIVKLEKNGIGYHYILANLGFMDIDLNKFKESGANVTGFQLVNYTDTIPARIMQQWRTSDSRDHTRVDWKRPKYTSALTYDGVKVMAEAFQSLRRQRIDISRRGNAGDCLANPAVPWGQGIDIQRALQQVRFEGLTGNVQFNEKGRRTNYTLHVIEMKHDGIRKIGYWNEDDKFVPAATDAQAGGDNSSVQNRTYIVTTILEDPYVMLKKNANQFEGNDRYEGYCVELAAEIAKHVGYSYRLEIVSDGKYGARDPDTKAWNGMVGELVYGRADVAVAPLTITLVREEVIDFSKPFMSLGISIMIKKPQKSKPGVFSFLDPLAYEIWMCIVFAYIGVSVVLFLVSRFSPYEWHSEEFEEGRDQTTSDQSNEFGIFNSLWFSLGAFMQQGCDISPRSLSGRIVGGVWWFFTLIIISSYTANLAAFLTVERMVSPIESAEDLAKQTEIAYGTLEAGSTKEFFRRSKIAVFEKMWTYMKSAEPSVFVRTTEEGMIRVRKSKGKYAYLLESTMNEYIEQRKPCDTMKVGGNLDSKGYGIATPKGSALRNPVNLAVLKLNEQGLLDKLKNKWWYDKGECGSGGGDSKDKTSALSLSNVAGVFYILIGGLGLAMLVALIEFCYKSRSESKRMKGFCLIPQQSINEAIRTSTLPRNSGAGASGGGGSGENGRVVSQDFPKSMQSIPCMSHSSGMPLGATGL
Take `Oc1ccc(C(c2ccc(O)cc2)C(Cl)(Cl)Cl)cc1`: the outcome was inactive.

Take `S=C(S)NCCNC(=S)S.[Mn+2].[S-]C([S-])=NCCN=C([S-])[S-].[Zn+2]`: the AC50 was 4.81 µM (active) and the result was inactive.

On to `S=C([S-])NCCNC(=S)[S-].[Mn+2]`, for which the compound was called inactive.

On to `CCCCCOC(=O)COc1cc(N2C(=O)C3=C(CCCC3)C2=O)c(F)cc1Cl`, for which the result was inactive.

Another experiment deals with rat Gamma-Aminobutyric Acid Type A Receptor, Non-Selective (GABAR-NonSelective), Gabra1 (gene 29705) (UniProt P62813). Description: NVS_LGIC_rGABAR_NonSelective: NovaScreen (NVS) Ligand-Gated Ion Channel Assay for rat Gamma-Aminobutyric Acid Type A Receptor, Non-Selective (GABAR-NonSelective) (AID 2283326). The method, boiled down: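 Compounds were first screened in duplicate at 25 uM, with actives run as singleton concentration series (max 50 uM). Binding of a radioligand to rat whole-brain GABA-A preparation was measured by filtration and scintillation counting after 1 h, DMSO baseline.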
rat Gamma-Aminobutyric Acid Type A Receptor, Non-Selective (GABAR-NonSelective), Gabra1 (gene 29705), sequence (P62813 whole entry, looked up): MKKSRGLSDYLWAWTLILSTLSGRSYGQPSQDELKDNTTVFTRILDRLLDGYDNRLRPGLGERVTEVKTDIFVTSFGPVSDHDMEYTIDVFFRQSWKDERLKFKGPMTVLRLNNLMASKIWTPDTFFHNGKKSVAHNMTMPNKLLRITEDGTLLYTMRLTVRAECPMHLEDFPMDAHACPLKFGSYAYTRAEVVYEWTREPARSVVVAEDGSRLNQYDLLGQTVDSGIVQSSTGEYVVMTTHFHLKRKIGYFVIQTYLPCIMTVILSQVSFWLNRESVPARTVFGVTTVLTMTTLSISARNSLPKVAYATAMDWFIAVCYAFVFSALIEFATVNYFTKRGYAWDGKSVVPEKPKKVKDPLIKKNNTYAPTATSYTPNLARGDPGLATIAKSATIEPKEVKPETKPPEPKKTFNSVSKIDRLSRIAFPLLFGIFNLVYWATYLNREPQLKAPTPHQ
Regarding `CCOC(=O)C(C)Oc1ccc(Oc2cnc3cc(Cl)ccc3n2)cc1` (stereo unspecified), the compound was classed as inactive.

In the case of `c1ccc(Nc2ccccc2)cc1`, the call was inactive.

For the compound `COC(=O)CSc1cc(N=c2sc(=O)n3n2CCCC3)c(F)cc1Cl`, the compound was classed as inactive.

For another experiment, the target named is rat Glutamate, NMDA Agonist Site (GluNMDA), Grin1 (gene 24408) (UniProt P35439). In words: NVS_LGIC_rGluNMDA_Agonist: NovaScreen (NVS) Ligand-Gated Ion Channel Assay for rat Glutamate, NMDA Agonist Site (GluNMDA) (AID 2283327). The method, boiled down:
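Radioligand displacement at the agonist site on rat forebrain membrane preparations, read by filter scintillation after 1 h. Chemicals were first run at 25 uM in duplicate; those passing threshold were titrated to a 50 uM maximum.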
Take `S=C(S)NCCNC(=S)S.[Mn+2].[S-]C([S-])=NCCN=C([S-])[S-].[Zn+2]`: the compound was called inactive.

In the case of `S=C([S-])NCCNC(=S)[S-].[Mn+2]`, the outcome was inactive.

As for `CC(=O)S[C@@H]1CC2=CC(=O)CC[C@]2(C)[C@H]2CC[C@@]3(C)[C@@H](CC[C@@]34CCC(=O)O4)[C@H]12`, the outcome was inactive.

Turning to `CC(C)(c1ccc(O)cc1)c1ccc(O)cc1`, the AC50 is 19.7 µM (active) and 25.4 µM (active) and 15 µM (active).

Turning to `CC(C)(C)[C@@H](O)[C@@H](Cc1ccc(Cl)cc1)n1cncn1`, the compound was classed as inactive.

Another experiment addresses rat Thyrotropin Releasing Hormone Receptor (TRH), Trhr (gene 25570) (UniProt Q01717). Description: NVS_GPCR_rTRH: NovaScreen (NVS) G Protein-Coupled Receptor Assay for rat Thyrotropin Releasing Hormone Receptor (TRH) (AID 2283329).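 Note: hit means lower bound tracer signal versus DMSO baseline.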 The method, boiled down:
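Competitive radioligand binding on rat forebrain membrane preparations, with filtration and scintillation readout after 4 h. Primary testing in duplicate at 25 uM; actives confirmed in concentration-response. DMSO defined baseline.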
For the compound `O=C(c1ccc(O)cc1O)c1ccc(O)cc1O`, the compound was classed as inactive.

As for `C[C@]12CC[C@@H]3c4ccc(O)cc4C[C@@H](CCCCCCCCCS(=O)CCCC(F)(F)C(F)(F)F)[C@H]3[C@@H]1CC[C@@H]2O` (stereo partly specified), the outcome was inactive.

As to `O=C(c1ccccc1)C1CCCCC1`, the compound was called inactive.

Turning to `COC(=O)c1ccccc1S(=O)(=O)NC(=O)Nc1nc(OC(F)F)cc(OC(F)F)n1`, the compound was called inactive.

For the compound `CCCCC(CC)CN1C(=O)C2C3C=CC(C3)C2C1=O` (stereo unspecified), the compound was classed as inactive.

For the compound `CC(=O)S[C@@H]1CC2=CC(=O)CC[C@]2(C)[C@H]2CC[C@@]3(C)[C@@H](CC[C@@]34CCC(=O)O4)[C@H]12`, the result was inactive.

As for `CC1(C)C(C=C(Cl)Cl)C1C(=O)OCc1cccc(Oc2ccccc2)c1` (stereo unspecified), the compound was called inactive.

On to `C=CCOC(Cn1ccnc1)c1ccc(Cl)cc1Cl` (stereo unspecified), for which the AC50 was 17 µM (active).
